Screening data from PubChem.
Shown are actives, neighbours in structure and some others; about 4.8% of the full set was active somewhere.
ssDAF12 agonist: S. stercoralis DAF-12 nuclear receptor activators, primary screen, cell-based, luminescence, HEK293, GRIP1 co-expression, lit1-tk-luc. Nuclear hormone receptor DAF-12 (Strongyloides stercoralis). HEK293 ssDAF-12/GRIP1 lit1-tk-luc reporter; % of 3 µM dafachronic acid response. activation, % at 6.8 µM. 370,000 compounds, 1% hits. AID 652126, 2013;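 active = activation above the mean over all tested compounds plus 3 SD, cut at about 0.9% in these data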;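 also: 0% = DMSO-only wells and 100% = 3 µM delta7-dafachronic acid wells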
SMARCA2 activ: SMARCA2 (BRM) function activators, primary screen, cell-based, luminescence, high throughput | MG213 cells, MMTV-luciferase reporter, dexamethasone, overnight | activation, % at 9.1 µM | 370,000 compounds, 1% hits; in the data active = activation above about 7.8%;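 also: 0% = vehicle wells and 100% = reference activator wells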
hgDAF12 agonist: H. glycines DAF-12 receptor agonists, primary screen, cell-based, luminescence, HEK293, GAL4 fusion, UAS-luciferase; 370,000 compounds, 1.8% hits; AID 687014, 2013; HEK293 GAL4-hgDAF12 UAS-luciferase reporter, agonist luminescence; normalized to butyrate control; activation, % at 6.8 µM;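 active = activation above a cutoff set at the mean of all screened compounds plus 3 SD, cut at about 10% in these data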;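 also: 0% = DMSO wells and 100% = sodium butyrate wells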
hcDAF-12 act: H. contortus DAF-12 nuclear receptor activators, primary screen, cell-based, luminescence, HEK293, lit1-tk-luc reporter; 370,000 compounds, 1.4% hits; HEK293 hcDAF-12 lit1-tk-luc reporter; 0% DMSO, 100% Δ7-dafachronic acid; activation, % at 6.8 µM;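 active = activation above the mean of all tested compounds plus 3 SD, cut at about 5.5% in these data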;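 also: 100% = response to 3 µM Δ7-dafachronic acid high control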
DAX1 inh-1: DAX1 (NR0B1) inhibitors on StAR promoter, primary screen, cell-based, luminescence, SF-1 (NR5A1), full-length DAX-1 | HEK293T StAR-luciferase reporter, SF-1/DAX-1 repression relief | inhibition, % at 6.8 µM | 370,000 compounds, 1.1% hits;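 active = inhibition above the mean over all tested compounds plus 3 SD, cut at about 3.6% in these data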;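 also: 0% = DAX-1 cells with DMSO and 100% = cells lacking DAX-1 with DMSO; higher inhibition means more luminescence from relief of DAX-1 repression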
DAX1 inh-2: DAX1 (NR0B1) inhibitors, primary screen, cell-based, HEK293, Gal4-DAX1, luciferase luminescence. Nuclear receptor subfamily 0 group B member 1 (Homo sapiens), P51843. HEK293 Gal4-DAX1 luciferase reporter. inhibition, % at 6.75 µM. 340,000 compounds, 0.99% hits;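 active = inhibition above the mean over all tested compounds plus 3 SD, cut at about 4.2% in these data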;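 also: 0% = DAX1-transfected cells with DMSO and 100% = empty-vector control cells with DMSO; inhibition shows as a rise in luminescence from relieved DAX1 repression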
Target sequence (P51843 207-470 limits assumed): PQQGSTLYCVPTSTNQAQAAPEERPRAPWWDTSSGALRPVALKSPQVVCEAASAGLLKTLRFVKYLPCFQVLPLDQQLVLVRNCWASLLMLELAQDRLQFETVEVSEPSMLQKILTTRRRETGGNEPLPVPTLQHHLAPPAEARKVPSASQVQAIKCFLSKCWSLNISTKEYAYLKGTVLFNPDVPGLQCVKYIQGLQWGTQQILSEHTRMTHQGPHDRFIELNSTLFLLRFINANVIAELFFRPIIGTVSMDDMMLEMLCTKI
Active calls of the source: *.

For CN(C)C(=O)C[C@H]1C[C@@H]2c3cc(NC(=O)NC4CCCC4)ccc3O[C@@H]2[C@@H](CO)O1 the results were ssDAF12 agonist 0, SMARCA2 activ -2, hgDAF12 agonist 0, hcDAF-12 act -1 and DAX1 inh-1 0.
Screening CCOc1ccc(-c2csc(NC(=O)CSC3=NC(=O)CN3C(C)=O)n2)c2ccccc12 returned ssDAF12 agonist -1, SMARCA2 activ 2, hgDAF12 agonist 11*, hcDAF-12 act -1, DAX1 inh-1 -1 and DAX1 inh-2 1.
For O=C(Nc1cccc2c1[nH]c(=O)c1ccccc12)C(F)(F)F the results were ssDAF12 agonist -1, SMARCA2 activ 0, hgDAF12 agonist 6, hcDAF-12 act -1, DAX1 inh-1 4.0* and DAX1 inh-2 3.
Screening Cc1cc(NC(=O)c2ccoc2C)ccc1Br returned ssDAF12 agonist 0, SMARCA2 activ 4, hgDAF12 agonist 9, hcDAF-12 act 3, DAX1 inh-1 3.7* and DAX1 inh-2 2.
COc1ccccc1/C=C/C1(C(=O)NC2CCCC2)CC(=O)N1c1ccccc1 (stereo not drawn) was read as ssDAF12 agonist -2, SMARCA2 activ -2, hgDAF12 agonist 0, hcDAF-12 act -2, DAX1 inh-1 -1 and DAX1 inh-2 4.9*.
CC1(C)CC(=O)c2cc(OCC(=O)O)ccc2O1 was read as ssDAF12 agonist -2, SMARCA2 activ -1, hgDAF12 agonist 0, hcDAF-12 act 0, DAX1 inh-1 0 and DAX1 inh-2 0.
`CC(c1c[nH]c2ccccc12)c1cn(C)c2ccccc12` (stereo not drawn) gave ssDAF12 agonist -1, SMARCA2 activ -4, hgDAF12 agonist 2, hcDAF-12 act 2 and DAX1 inh-1 -1.
For Nc1cc(Cl)ccc1Oc1ccc(Cl)cc1 the results were ssDAF12 agonist -1, SMARCA2 activ -3, hgDAF12 agonist 2, hcDAF-12 act 0, DAX1 inh-1 -1 and DAX1 inh-2 1.
For Nc1cc(=O)n(Cc2ccccc2)c(N)c1C(=O)NCc1ccccc1 the results were ssDAF12 agonist 0, SMARCA2 activ -2, hgDAF12 agonist 2, hcDAF-12 act 2 and DAX1 inh-1 -1.
Screening Cc1nn(-c2ccc(N3CCCCC3)nn2)c(C)c1CCC(=O)Nc1ccc(F)c(F)c1 returned ssDAF12 agonist -1, SMARCA2 activ -1, hgDAF12 agonist 6, hcDAF-12 act 6.4*, DAX1 inh-1 1 and DAX1 inh-2 -1.
`COC(=O)[C@]12C[C@H](CC(=O)N3CCOCC3)C(=O)N(CCc3ccc(OC)c(OC)c3)C1=C[C@H](C(C)C)O[C@@H]2C1CC1` gave ssDAF12 agonist -2, SMARCA2 activ -1, hgDAF12 agonist 0, hcDAF-12 act -2 and DAX1 inh-1 0.
`COc1ccc(CCNC(=O)CCc2ccccc2)cc1OC` gave ssDAF12 agonist -2, SMARCA2 activ 1, hgDAF12 agonist -3, hcDAF-12 act 0 and DAX1 inh-1 0.
COCc1n[nH]c(=S)n1-c1ccccc1 was read as ssDAF12 agonist -1, SMARCA2 activ -4, hgDAF12 agonist -1, hcDAF-12 act 0, DAX1 inh-1 0 and DAX1 inh-2 1.
`Cc1c(C(=O)NCc2ccco2)oc2c(F)cccc12` gave ssDAF12 agonist 0, SMARCA2 activ -1, hgDAF12 agonist 1, hcDAF-12 act 5.9*, DAX1 inh-1 0 and DAX1 inh-2 1.
For C=CCNC(=O)c1ccsc1N the results were ssDAF12 agonist -1, SMARCA2 activ -4, hgDAF12 agonist 2, hcDAF-12 act 1 and DAX1 inh-1 4.2*.
